The values below come from PubChem BioAssay (NCATS).

Results filed as inconclusive are left out. Entries that show only a call come without a potency. Calls of active or inactive are those of the source. Calls follow the shape of the dose curve; as a rule, active = well fitted inhibition curve with a large enough effect; inconclusive = small, poorly fitted or top-dose-only effect; inactive = flat fitted curve, though single readings scatter.

The test concerns Zika virus NS2B-NS3 protease. In words: Primary screen GU AMC qHTS for Zika virus inhibitors (AID 1347154). Also: nearly all actives have a fitted effect of over 70% in size. The conditions noted are these: Zika NS2B-NS3 unlinked protease, AMC fluorogenic substrate; series mostly up to 54.1 µM. The procedure, abridged: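 Unlinked Zika NS2B hydrophilic domain/NS3 protease domain noncovalent complex (25 nM final) in 10 mM Tris-HCl pH 8.0, 0.01% Tween 20, with AMC peptide substrate. Fluorescence (ex 340, em 450 nm) change over 15 min, room temperature; percent inhibition fitted to 4-parameter Hill equation.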
In general terms: In qHTS, concentration-response curves come from the screen itself.
For the compound `O=C(CO)[C@@H](O)[C@H](O)[C@@H](O)CO`, the Potency entry is “inactive”.

On to `O=C(O)c1cn(C2CC2)c2cc(Cl)c(F)cc2c1=O`, for which the Potency entry is “inactive”.

On to `CN1[C@@H]2CC[C@H]1CC(NC(=O)n1c(=O)[nH]c3ccccc31)C2` (stereo not given in full), for which the Potency result is “inactive”.

`COc1ccccc1N1CCN(CC(O)COc2cc(OC)c(OC)c(OC)c2)CC1` (stereo not given): the Potency entry was “inactive”.

`CCCCCN(CCCOC)C(=O)C(CCC(=O)O)NC(=O)c1ccc(Cl)c(Cl)c1` (stereo not given): the Potency result is “inactive”.

For `CCCCCCCCCCCCCCCCCCNC(=O)OC1CCN(C(=O)OC[C@H](COC(=O)N(Cc2cccc[n+]2CC)C(=O)c2ccccc2OC)OC)CC1`, the Potency entry is “inactive”.

Consider `CC(NC(CCc1ccccc1)C(=O)O)C(=O)N1C(=O)N(C)CC1C(=O)O` (stereo not given), for which the Potency result was “inactive”.

With `Cc1cnc(NS(=O)(=O)c2ccc(N)cc2)nc1`, the Potency entry is “inactive”.

As to `O=C(Nc1ccc(Cl)cc1)Nc1ccc(Cl)c(Cl)c1`, the Potency result was “inactive”.

On to `CCOC(=O)c1ccc(O)c(O)c1`, for which the Potency result is “inactive”.

For the compound `CN1CC[C@H](c2c(O)cc(O)c3c(=O)cc(-c4ccccc4Cl)oc23)[C@H](O)C1`, the Potency entry is “inactive”.

As for `O=C(O)/C=C(\CC(=O)O)C(=O)O`, the Potency entry is “inactive”.

`CN1C(=O)CC(C)(c2ccccc2)C1=O` (stereo not given): the Potency entry was “inactive”.

For the compound `CC(=O)Oc1ccc(C2(c3ccc(OC(C)=O)cc3)Oc3ccccc3NC2=O)cc1`, the Potency result was “inactive”.

For `O=C(O)Cc1ccc(OCCNC[C@H](O)c2ccccc2)cc1`, the Potency result was “inactive”.
